# From PubChem BioAssay (NCI)
# The panel holds about 79,000 compounds, 15% with a hit somewhere; the sample as a whole holds those more often. A number with no mark means an inactive call. Calls of active or inactive are those of the source. Rule as the data show it: active = growth inhibition above about 70%; inactive = the rest.
# Assays:
# [1] = NCI Yeast Anticancer Drug Screen. Data for the rad50 strain (AID 155);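 also: 0% = growth of vehicle-only cultures of the same strain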; details: S. cerevisiae rad50 strain growth inhibition; at 50.0 µM; active compounds read high
# Procedure, shortened: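 Inhibition values express reduced yeast growth in compound-treated cultures relative to vehicle-treated controls.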
# [2] = NCI Yeast Anticancer Drug Screen. Data for the mec2-1 strain (AID 157); details: S. cerevisiae mec2-1 strain, at 50.0 µM, active compounds read high
# Procedure, shortened: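 Strain: mec2-1 (DNA repair/cell cycle alteration). Compound exposure, then growth measured; inhibition expressed relative to vehicle.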
# [3] = NCI Yeast Anticancer Drug Screen. Data for the sgs1 mgt1 strain (AID 161);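 also: 0% = growth of cultures given vehicle only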; details: S. cerevisiae sgs1 mgt1 strain, at 50.0 µM, active compounds read high
# Procedure, shortened: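 Inhibition of yeast growth, normalised to vehicle-treated controls, is reported for a strain bearing genetic alterations in DNA damage repair.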
# [4] = NCI Yeast Anticancer Drug Screen. Data for the cln2 rad14 strain (AID 165);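 also: 0% = growth equal to vehicle treated cultures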; details: S. cerevisiae cln2 rad14 strain, at 50.0 µM, active compounds read high
# Procedure, shortened: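 Compounds are applied to the cln2 rad14 yeast strain, and growth is then compared with that of vehicle-treated cultures to give inhibition.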
# [5] = NCI Yeast Anticancer Drug Screen. Data for the bub3 strain (AID 167); details: S. cerevisiae bub3 mutant strain, at 50.0 µM, active compounds read high
# Procedure, shortened: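 Steps: expose the mutant yeast strain to compound; grow alongside vehicle-treated cultures; measure growth; express inhibition against the vehicle cultures.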
# [6] = NCI Yeast Anticancer Drug Screen. Data for the mlh1 rad18 strain (AID 175); details: S. cerevisiae mlh1 rad18 strain growth inhibition; at 50.0 µM; active compounds read high
# Procedure, shortened: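 Read-out is yeast growth inhibition, calculated against vehicle-only controls. The compound was applied to a strain engineered with DNA damage repair alterations.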
Structure (SMILES),growth inhibition [1],growth inhibition [2],growth inhibition [3],growth inhibition [4],growth inhibition [5],growth inhibition [6]
COc1cc(C(=O)O)c(Br)c(OC)c1OC,-1.55%,20.1%,2.55%,-12.7%,42.9%,1%
Nc1ncc[nH]c1=O,-16.1%,-4.1%,1.25%,-4.1%,2.9%,-20.2%
C#CC(C)(C)Nc1ccccc1,-10.8%,2.9%,-6.6%,-6.2%,-4.95%,4.9%
O=C(c1ccccc1)c1nc2c(Cl)ccc(Cl)c2cc1C(Br)Br,37.1%,20.8%,44%,45.2%,38.1%,44.1%
CCc1cc(O)cc(C)c1Cl,55.1%,29.6%,46.1%,46.4%,44.3%,26.1%
CC(C)C(C(N)=O)C(C)C,3.6%,-6.4%,-3.65%,10.7%,0%,-1.2%
CN(C)NC(=O)Nc1cccc2ccccc12,-25.2%,-22.3%,-6.15%,-22.4%,-26.9%,-20.4%
CN(C)Cc1cc(C(=O)/C=C/c2ccccc2Cl)cc(CN(C)C)c1O,-47%,-22.6%,-27.4%,-43.9%,3.9%,-31.1%
CSC12CC3C(=O)C=C[C@@H](O)[C@@H]3N1C(=O)C1(SC)CC3C(=O)C=C[C@@H](O)[C@@H]3N1C2=O (stereo not given in full),64.3%,78.2% (active),85.1% (active),39.8%,72.8% (active),65.2%
OC(c1ccccc1)c1c(-c2ccccc2)[nH]c(-c2ccccc2)c1C(O)c1ccccc1 (stereo not given),1%,14.8%,-6.5%,22.2%,-23.3%,-6.9%
Cc1ccccc1NC(=O)CS,17.6%,31.9%,31.2%,-21%,29.2%,33.2%
Cn1c(=O)cc2[nH]c3ccccc3n2c1=O,9.5%,22.4%,-10%,-5.7%,4.6%,-19.7%
Cc1cc(S(=O)(=O)Nc2nnc3c(Cl)cc(C(F)(F)F)cn23)c(S)cc1Cl,-30.2%,-35.2%,-33.4%,-14.3%,13.9%,-20%
CC(c1ccc(N)cc1)n1cnc2c(Cl)ncnc21 (stereo not given),-3.75%,18.2%,4.1%,-5.5%,8.85%,7.85%
O=[n+]1c2ccccc2n([O-])c2cn(-c3ccccc3)c(-c3ccccc3)c21,73.5% (active),67.4%,88.3% (active),80.5% (active),46.9%,89.2% (active)
OC(C/C(=N\Nc1ccccc1)c1ccc(F)cc1)(C(F)(F)F)C(F)(F)F,98.3% (active),98.8% (active),98.5% (active),97.8% (active),98.3% (active),98.6% (active)
O=C1CCC2(O1)c1ccc(O)cc1Oc1cc(O)ccc12,1.05%,-24.1%,-17.4%,-3.9%,7.6%,-7.3%
CN(c1ccccc1)C1C(=O)N(c2ccccc2)C1/C=C/c1ccccc1 (stereo not given),-8.7%,0.8%,13.3%,29.4%,11.9%,39.1%
CC(Oc1ccc2ccccc2c1I)C(=O)O (stereo not given),27.9%,12.8%,37.8%,18.6%,57.4%,36.8%
C=Cc1c(Cl)cccc1Cl,0.25%,-8.85%,-5.55%,3.5%,-18.6%,-11.3%

Structure (SMILES),growth inhibition [1],growth inhibition [2],growth inhibition [3],growth inhibition [4],growth inhibition [5],growth inhibition [6]
O=C(O)COCC(=O)N(CCOCCN(Cc1ccccc1)C(=O)COCC(=O)O)Cc1ccccc1,-18.4%,0.75%,7.25%,26.6%,0.7%,4.1%
COc1ccc2c(c1)CCC(c1nc3ccc(C)cc3[nH]c1=O)C2=O (stereo not given),7.95%,8.5%,7.95%,9.1%,-4.65%,22.6%
Cc1ccc(S(=O)(=O)OC2CCCC2OS(=O)(=O)c2ccc(C)cc2)cc1 (stereo not given),0.2%,14.5%,-8.5%,23.4%,-2.35%,-9.85%
O=C(Cc1ccccc1)NN1C(=O)/C(=C\c2ccccc2O)SC1=Nc1ccccc1,1.15%,-6.3%,31.4%,13.5%,-6.95%,7.25%
C=C(C)C(CCC)(C(=O)OCC)C(=O)OCC,3.05%,-9.15%,12.6%,-4.3%,-13.2%,-14.1%
Cn1c(=O)c2[nH]c(=O)n(C)c2n(C)c1=O,-5.35%,2.25%,12.6%,-9.55%,16.5%,16.1%
COc1c(C)c(C)c(OC)c(CC(=O)O)c1C,-3.05%,-0.6%,-3.7%,-34.9%,-17.7%,4.9%
NC(=O)c1ccc[n+](-c2ccc([N+](=O)[O-])cc2[N+](=O)[O-])c1,79.3% (active),54.6%,80.2% (active),39.8%,17.3%,63.4%
O=[N+]([O-])c1ccc(-c2ccc([N+](=O)[O-])cc2)cc1,-2.05%,-0.95%,7.7%,-38.5%,22.6%,-13.3%
CCCCCCCCCCCCCC(=O)CC,56.3%,-3.35%,17.9%,19.1%,12.4%,21.9%
O=C(C[n+]1ccncc1)c1cccc([N+](=O)[O-])c1,0.5%,-1.95%,9.15%,8.35%,7.65%,27.4%
CCc1cc(O)c([N+](=O)[O-])cc1[N+](=O)[O-],-15.7%,-3.95%,21.1%,-34.8%,-17.2%,-7.95%
CNC(=O)n1cnc2ccccc21,33.2%,30.4%,37%,13.1%,60%,25.3%
CN1CCN(C2=NCCO2)CC1,6.4%,22.1%,32.3%,32%,12.8%,20.2%
COC(=O)c1cc2c(n1S(=O)(=O)c1ccc(C)cc1)C(=O)C(=O)c1[nH]cc(C(=O)OCc3ccccc3)c1-2,0.6%,3.7%,20.6%,8.9%,14%,13.5%
COc1cc(C)c(OC)c(C/C=C(\C)CC2=C(CC(C)(C)O)C(=O)[C@]3(C)CCC[C@]3(C)C2)c1,33.6%,25.8%,13.7%,4.35%,16.5%,12.4%
CCN(CC)CCN(Cc1ccccc1)C(=S)NC(=O)c1ccccc1,-4.35%,2.15%,-5.25%,-5.8%,7.35%,-19.5%
CC(C)CCCC(C)C1CCC2C3CC=C4CC(OC(=O)C56C=CC(=O)C5C5C=CC6CC5)CCC4(C)C3CCC12C (stereo not given),11.4%,21.6%,-1.2%,2.25%,1.65%,20.9%
Cc1cccc(C)c1NC(=O)CCC(=O)CC(=O)C(C)C,-2.6%,-4.85%,-6.2%,2.55%,7.25%,-13.1%
CCOC(=O)c1[nH]n(-c2ccccc2)c(=O)c1/C=N/C(=S)Nc1ccccc1,-22.3%,-10.6%,-16.6%,-11.8%,-21.3%,-7.85%
